The supplement of paper PMC13380429

Test system: Vero E6 infected with SARS-CoV-2
Experiment: inhibition of SARS-CoV-2 cytopathic effect; higher = more antiviral protection, active = above 15
Settings: 48 h

Measured: inhibition of SARS-CoV-2 cytopathic effect

CC(=O)CC/C=C(\C)CC/C=C(\C)CC/C=C(\C)CCC=C(C)C [teprenone]
inactive: 1 nM -0.07% | 8.33 nM 1.34% | 100 nM -1.34% | 833.33 nM 1.98% | 10000 nM 0.16%

CN1CC(O)C2=C/C(=N/NC(N)=O)C(=O)C=C21 (stereo not given) [carbazochrome]
inactive: 1 nM 2.27% | 8.33 nM 3.04% | 100 nM -0.28% | 833.33 nM -1.11% | 10000 nM 0.54%

CC1C=CC=CCCC=CC=CC=CC=CC(OC2OC(C)C(O)C(N)C2O)CC2OC(O)(CC(O)C(O)CCC(O)CC(O)CC(O)CC(=O)OC(C)C(C)C1O)CC(O)C2C(=O)O (stereo not given) [nystatin]
inactive: 1 nM 0.06% | 8.33 nM -1.74% | 100 nM -1.14% | 833.33 nM -1.11% | 10000 nM 3.99%

CS(=O)(=O)Nc1c(O)ccc2c1CCC[C@H]2C1=NCCN1
inactive: 1 nM 1.13% | 8.33 nM -1.43% | 100 nM -1.29% | 833.33 nM 0.49% | 10000 nM -3.82%

COc1cc(N)cn[n+]1-c1ccccc1 [amezinium]
inactive: 1 nM -1.03% | 8.33 nM -0.58% | 100 nM 0.21% | 833.33 nM 0.15% | 10000 nM -1.56%

Cc1onc(-c2ccccc2)c1C(=O)N[C@@H]1C(=O)N2[C@@H]1SC(C)(C)[C@@H]2C(=O)O [oxacillin]
inactive: 1 nM 0.69% | 8.33 nM 1.54% | 100 nM 2.17% | 833.33 nM 3.32% | 10000 nM 1.32%

CCN(CC)CCCC(C)Nc1nc(C)cc(Nc2ccc3nc(C)cc(N)c3c2)n1 (stereo not given)
inactive: 1 nM -1.23% | 8.33 nM -0.04% | 100 nM 1.43% | 833.33 nM -0.56% | 10000 nM 0.17%

O=Nc1c(-c2c(O)[nH]c3cc(Br)ccc23)[nH]c2ccccc12 [GSK-3-inhibitor-IX]
inactive: 1 nM -0.14% | 8.33 nM 0.68% | 100 nM 1.64% | 833.33 nM 13.8% | 10000 nM -4.11%

COc1cc2ncnc(Nc3cccc(Cl)c3)c2cc1OC [tyrphostin-AG-1478]
inactive: 1 nM -0.71% | 8.33 nM -1% | 100 nM -7.3% | 833.33 nM -11.1%
active: 10000 nM 17.9%

COc1cc2/c(=N/c3ccc(Br)cc3F)nc[nH]c2cc1OCC1CCN(C)CC1 [vandetanib]
inactive: 1 nM -1.28% | 8.33 nM 2.63% | 100 nM -1.67% | 833.33 nM -6.04% | 10000 nM -3.93%

Clc1cccc(SC2CCNCC2)n1 [anpirtoline]
inactive: 1 nM -4.7% | 8.33 nM -4.88% | 100 nM 1.08% | 833.33 nM 0.38% | 10000 nM -4.79%

Oc1c(I)cc(I)c2cccnc12 [iodoquinol]
inactive: 1 nM -0.28% | 8.33 nM 2.09% | 100 nM -1.12% | 833.33 nM 1.46% | 10000 nM 0.59%
